{"source": "PubChem BioAssay (NCI)", "note": "Compounds without any hit were thinned out: in the full panel of roughly 83,000, 20% have a hit.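 Percent growth is the endpoint: 0 to 100 indicates growth inhibition (40 means 60% inhibition), 0 means no net growth, and negative values indicate cell death.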 Values without a mark were called inactive. Active and inactive are the calls of the source. Rule for the calls: active = growth percent below 10; inactive = the rest."}
{"test_system": "786-0 renal", "assay": "NCI-60 one-dose screen, 48 h (100 = growth as untreated, 0 = no growth, -100 = all killed)", "settings": "10 µM unless noted"}
{"smiles": "Nc1cc2nc3ccccc3sc-2cc1=O", "growth": "97.7%"}
{"smiles": "COc1ccc(C(=O)/C=C/c2c(Cl)c3c(c(OC)c2Cl)OCC(=O)N3)cc1", "growth": "58.2%"}
{"smiles": "COc1cc(NCCCCN=C(N)NC(N)=NC(C)C)c2ncccc2c1", "growth": "106%"}
{"smiles": "CC/C=C\\C[C@H](F)C/C=C1/C(=O)C=C[C@@H]1C/C=C\\CCCC(=O)OC", "growth": "5.15% (active)"}
{"smiles": "C=C(CN1CCN(c2cccc(C(F)(F)F)n2)CC1)c1ccc(C(=O)Nc2ccccc2N)cc1", "growth": "7.8% (active)"}
{"smiles": "Cn1cc(-c2csc(-c3cn(C)c4ncccc34)n2)c2ccccc21", "growth": "60%"}
{"smiles": "COc1ccc2nc3cc(Cl)ccc3c(N3CCN(c4nccc(Nc5ccc(Cl)cc5)n4)CC3)c2c1", "growth": "42.2%"}
{"smiles": "CCN(CC)CCCC(C)N/C(=C1\\C(=O)NC(=O)\\C1=C(/NC(C)CCCN(CC)CC)c1cccc(OC)c1)c1cccc(OC)c1", "note": "(stereo not drawn)", "growth": "9.02% (active)"}
{"smiles": "CC(=O)C1=C(O)C=C2Oc3c(C(=O)/C=C/c4ccccc4)c(O)c(C)c(O)c3[C@]2(C)C1=O", "growth": "30.7%"}
{"smiles": "O=C1/C(=C/c2ccc(Cl)c(Cl)c2)CN(C(=O)CCN2CCC(=NO)CC2)C/C1=C\\c1ccc(Cl)c(Cl)c1", "growth": "-79.6% (active)"}
{"smiles": "CCOC(=O)/C=C/C(=O)[C@H](CC(C)C)NC(=O)[C@H](Cc1ccccc1)NC(=O)OCc1ccccc1", "growth": "30%"}
{"smiles": "Cc1cc2cc3cc(C)c(N(C)C)cc3[n+](C)c2cc1N(C)C", "growth": "26.7%"}
{"smiles": "COC(=O)[C@@H]1CC[C@]2(C)[C@H](CC[C@@H]3O[C@@]32C)[C@@]1(C)CC(=O)c1ccoc1", "growth": "107%"}
{"smiles": "O=C(O)c1ccccc1Nc1cccc(S(F)(F)(F)(F)F)c1", "growth": "110%"}
{"smiles": "COc1ccc(C2c3ccc4ccccc4c3Oc3ncnc(N)c32)cc1", "note": "(stereo not drawn)", "growth": "97.1%"}
{"smiles": "CN1CCN(Cc2ccc(NC(=O)c3cncc(C#Cc4cnc(N)c5cccnc45)c3)cc2C(F)(F)F)CC1", "growth": "32.8%"}
{"smiles": "COc1ccc(OCC(=O)Nc2ccc(-c3nc4ccccc4s3)cc2C)cc1", "growth": "88.8%"}
{"smiles": "Oc1ccc2c(=S)cc(-c3ccc(Br)cc3)oc2c1O", "growth": "28.1%"}
{"smiles": "O=C1CC(c2nc3ccccc3s2)CN1C1CCCCC1", "note": "(stereo not drawn)", "growth": "109%"}
{"smiles": "COc1cccc(-n2cc(-c3nc(Nc4cc(C)[nH]n4)c4ccccc4n3)nn2)c1", "growth": "51.4%"}
{"smiles": "CCN(CC)CC#CCOC(=O)[C@]1(C)CCC[C@@]2(C)[C@H]1CC(C=O)=C1C=C(C(C)C)CC[C@@H]12", "growth": "58.3%"}
{"smiles": "CC(=O)Nc1ccc2c(c1)c(NC(C)=O)nn2C(=O)Nc1ccc(Cc2ccccc2)cc1", "growth": "67.9%"}
{"smiles": "Cc1cc(Nc2nc(N3CCNCC3)nc3ccccc23)n[nH]1", "growth": "76.1%"}
{"smiles": "COC(=S)SCN(CSC(=S)OC)c1ccc(Cl)cc1", "growth": "94.3%"}
{"smiles": "CCN(CC)CCC(=O)Nc1ccc(Cn2nnc3c2C(=O)c2nnn(Cc4ccc(NC(=O)CCN(CC)CC)cc4)c2C3=O)cc1", "growth": "88.7%"}
{"smiles": "O=C(CCCCN1CCOCC1)Nc1ccc(Cn2nnc3c2C(=O)c2nnn(Cc4ccc(NC(=O)CCCCN5CCOCC5)cc4)c2C3=O)cc1", "growth": "-50.5% (active)"}
{"smiles": "COc1ccc(C(=O)c2sc3nc(-c4ccccc4OC)ccc3c2N)cc1OC", "growth": "64.1%"}
{"smiles": "O=C1C[C@H](N2C(=O)c3ccccc3S2(=O)=O)C2CO[C@@H]1O2", "growth": "96.9%"}
{"smiles": "CC(=O)C1=C(O)C=C2Oc3c(C(=O)/C=C/c4cc(C(F)(F)F)cc(C(F)(F)F)c4)c(O)c(C)c(O)c3[C@]2(C)C1=O", "growth": "-46.3% (active)"}
{"smiles": "CCN(CC)c1ccc(/C=C/C2=[N+](C)c3ccccc3C2(C)C)cc1", "growth": "8.12% (active)"}
{"smiles": "c1ccc2c(Nc3cccc4ccccc34)cccc2c1", "growth": "81.2%"}
{"smiles": "CCCCCCCCCCCCCC(=O)C(C)N", "note": "(stereo not drawn)", "growth": "71.3%"}
{"smiles": "CCOC(=O)C(CC)n1c(=O)c2cc(OC)c(OC)cc2c2cnc3[nH]ccc3c21", "note": "(stereo not drawn)", "growth": "80.9%"}
{"smiles": "O=C1C2CC=CCC2C(=O)N1CNc1ccc(Cl)cc1", "note": "(stereo not drawn)", "growth": "89.4%"}
{"smiles": "Cc1ccc(SCN2CCN(c3cccc(Cl)c3)CC2)cc1", "growth": "94.8%"}
{"smiles": "Cc1nc2nc(N)nc(N)c2nc1C", "growth": "98.4%"}
{"smiles": "CSc1[nH]c2ncnc(N)c2c1C#N", "growth": "99.7%"}
{"smiles": "O=C(CN1CCOCC1)Nc1ccc(Cn2nnc3c2C(=O)c2nnn(Cc4ccc(NC(=O)CN5CCOCC5)cc4)c2C3=O)cc1", "growth": "12.1%"}
